± gives the standard deviation of the averaged measurements.
System: lanierone-responsive B-neuron OSN class (ItypOR36)
Assay: net action potential response of lanierone B-neuron (blank-subtracted) (spikes/s (Hz)); higher = stronger excitation
Conditions: 10 µg on filter paper, neuron: B neuron (small spike amplitude)
Protocol: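 Single sensillum recordings from antennal olfactory sensilla of live adult Ips typographus. Each compound was 10 µg in paraffin oil, delivered as a 0.5 s puff. Net response = spikes in the first 0.5 s of response minus the 0.5 s pre-stimulus count, doubled to give Hz, with blank response subtracted. Values are for the small-spike lanierone-responsive B-neuron (putatively expressing ItypOR36), recorded in sensilla co-housing the A-neuron class; N = 1-4, averaged.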

[1] = co-localized A-neuron class: (4S)-cis-verbenol
[2] = co-localized A-neuron class: (5S,7S)-trans-conophthorin
[3] = co-localized A-neuron class: (+)-isopinocamphone
[4] = co-localized A-neuron class: (+)-trans-4-thujanol
[5] = co-localized A-neuron class: ipsdienol
[6] = co-localized A-neuron class: myrcene
[7] = co-localized A-neuron class: p-cymene

Structure (SMILES)	net action potential response [1]	net action potential response [2]	net action potential response [3]	net action potential response [4]	net action potential response [5]	net action potential response [6]	net action potential response [7]
CCC/C=C/C=O [(E)-hex-2-enal]	-2.67 ± 18	0 ± 2	-2.67 ± 3.1	-1.5 ± 3.4	0.667 ± 1.1	-6	-2 ± 8.5
CC(=O)OCCc1ccccc1 [2-Phenethyl acetate]	5.33 ± 13	-0.667 ± 3.1	-1.33 ± 3.1	0.5 ± 4.1	-6.67 ± 7	-6	-5.33 ± 2.3
CC(C)CCO [3-Methyl-1-butanol]	3.33 ± 2.3	0.667 ± 6.1	1.33 ± 11	-4 ± 2.3	-4.67 ± 6.4	-6	-0.667 ± 2.3
CCc1ccc(O)c(OC)c1 [4-Ethylguaiacol]	1.33 ± 3.1	0.667 ± 2.3	5.33 ± 1.1	4 ± 5.4	-2 ± 5.3	-8	0.667 ± 3.1
CC1=CCC(C(C)C)=CC1 [γ-Terpinene]	-2 ± 5.3	0.5 ± 6	-0.667 ± 6.1	-0.5 ± 1.9	0 ± 6	-6	-4 ± 3.5
C=CC(=C)C[C@@H](O)CC(C)C (racemic) [(±)-Ipsenol]	-1.33 ± 5	0 ± 5.3	0 ± 3.5	0.5 ± 1.9	-5.33 ± 2.3	-4	-8 ± 5.7

From the supplement of paper PMC11577813, “Eurasian spruce bark beetle detects lanierone using a highly expressed specialist odorant receptor, present in several functional sensillum types” (BMC Biology, 2024)
